# Test results: the supplement of paper PMC4022240
# ± gives the standard deviation.
# T1: HaloTag-ATRX ADD domain (163-292)
# T1 chain: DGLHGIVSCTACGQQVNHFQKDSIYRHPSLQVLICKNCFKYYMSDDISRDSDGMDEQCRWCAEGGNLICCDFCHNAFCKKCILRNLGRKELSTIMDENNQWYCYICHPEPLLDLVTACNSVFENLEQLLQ
# Target: T1, HaloTag-ATRX ADD domain (163-292)
# Experiment: peptide microarray binding signal (635 nm), min-max normalized on array (fraction of array maximum); higher = stronger binding
# Conditions: peptide region: Unmod H1 variant; binder concentration: 50 nM
# Outline: (§1)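 Triplicate spots of histone 13-mer peptide–cellulose conjugates with a Cy3 tracer were printed on nitrocellulose and probed for 1 h at 4°C with biotin-labelled HaloTag reader fusions (10 nM to 1 μM) plus streptavidin-Alexa Fluor 647 or rabbit histone antibodies (1:10,000 to 1:2,000) plus anti-rabbit Alexa 647. An Axon GenePix 4000B read the 635 nm channel. Binding signal is the spot-triplicate mean intensity after min-max scaling within each library.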
row,Binder,peptide microarray binding signal
1,LKKALAAAGYDVE [Unmod H1 variant L K K A L A A A G Y D V E],0.0162 ± 0.00021
2,KPKAAKARVTKPK [Unmod H1 variant K P K A A K A R V T K P K],0.0178 ± 0.00067
3,IKLGIKSLVSKGT [Unmod H1 variant I K L G I K S L V S K G T],0.0221 ± 0.0027
4,ERGGVSLAALKKA [Unmod H1 variant E R G G V S L A A L K K A],0.0175 ± 0.00043
5,GTGASGSFKLNKK [Unmod H1 variant G T G A S G S F K L N K K],0.01633 ± 0.00015
6,YDVEKNNSRIKLG [Unmod H1 variant Y D V E K N N S R I K L G],0.0163 ± 0.00037
7,KKLKKATGASKKS [Unmod H1 variant K K L K K A T G A S K K S],0.0152 ± 0.00029
8,IVQAASSSKERGG [Unmod H1 variant I V Q A A S S S K E R G G],0.0196 ± 0.0029
9,ASAAPEKPLAGKK [Unmod H1 variant A S A A P E K P L A G K K],0.0171 ± 0.0014
10,KTVKPKKVAKSPA [Unmod H1 variant K T V K P K K V A K S P A],0.0149 ± 0.00058

# Same assay, conditions: peptide region: Unmod H1 variant; binder concentration: 500 nM
row,Binder,peptide microarray binding signal
1,LKKALAAAGYDVE [Unmod H1 variant L K K A L A A A G Y D V E],0.0149 ± 0.00063
2,KPKAAKARVTKPK [Unmod H1 variant K P K A A K A R V T K P K],0.0125 ± 0.0019
3,IKLGIKSLVSKGT [Unmod H1 variant I K L G I K S L V S K G T],0.0236 ± 0.00098
4,ERGGVSLAALKKA [Unmod H1 variant E R G G V S L A A L K K A],0.0165 ± 0.00037
5,GTGASGSFKLNKK [Unmod H1 variant G T G A S G S F K L N K K],0.00986 ± 0.0013
6,YDVEKNNSRIKLG [Unmod H1 variant Y D V E K N N S R I K L G],0.0175 ± 0.00085
7,KKLKKATGASKKS [Unmod H1 variant K K L K K A T G A S K K S],0.00691 ± 0.0006
8,IVQAASSSKERGG [Unmod H1 variant I V Q A A S S S K E R G G],0.0152 ± 0.00061
9,ASAAPEKPLAGKK [Unmod H1 variant A S A A P E K P L A G K K],0.0163 ± 0.00078
10,KTVKPKKVAKSPA [Unmod H1 variant K T V K P K K V A K S P A],0.0041 ± 5.8e-05

# Target: HaloTag-ING2 PHD (mouse Ing2 200-280)
# Experiment: as above
# Conditions: peptide region: Unmod H1 variant; binder concentration: 10 nM
# Outline: as §1
row,Binder,peptide microarray binding signal
1,LKKALAAAGYDVE [Unmod H1 variant L K K A L A A A G Y D V E],0.00322 ± 3.5e-05
2,KPKAAKARVTKPK [Unmod H1 variant K P K A A K A R V T K P K],0.00173 ± 3.7e-05
3,IKLGIKSLVSKGT [Unmod H1 variant I K L G I K S L V S K G T],0.00656 ± 0.00055
4,ERGGVSLAALKKA [Unmod H1 variant E R G G V S L A A L K K A],0.0122 ± 0.00043
5,GTGASGSFKLNKK [Unmod H1 variant G T G A S G S F K L N K K],0.00251 ± 5.1e-05
6,YDVEKNNSRIKLG [Unmod H1 variant Y D V E K N N S R I K L G],0.00841 ± 0.00067
7,KKLKKATGASKKS [Unmod H1 variant K K L K K A T G A S K K S],0.00161 ± 6.7e-05
8,IVQAASSSKERGG [Unmod H1 variant I V Q A A S S S K E R G G],0.0112 ± 0.00078
9,ASAAPEKPLAGKK [Unmod H1 variant A S A A P E K P L A G K K],0.00603 ± 0.00016
10,KTVKPKKVAKSPA [Unmod H1 variant K T V K P K K V A K S P A],0.001552 ± 9.3e-06

# Same assay, conditions: peptide region: Unmod H1 variant; binder concentration: 100 nM
row,Binder,peptide microarray binding signal
1,LKKALAAAGYDVE [Unmod H1 variant L K K A L A A A G Y D V E],0.004606 ± 3.8e-05
2,KPKAAKARVTKPK [Unmod H1 variant K P K A A K A R V T K P K],0.00439 ± 0.00016
3,IKLGIKSLVSKGT [Unmod H1 variant I K L G I K S L V S K G T],0.0191 ± 0.0018
4,ERGGVSLAALKKA [Unmod H1 variant E R G G V S L A A L K K A],0.0252 ± 0.0017
5,GTGASGSFKLNKK [Unmod H1 variant G T G A S G S F K L N K K],0.00539 ± 0.00089
6,YDVEKNNSRIKLG [Unmod H1 variant Y D V E K N N S R I K L G],0.0132 ± 0.00014
7,KKLKKATGASKKS [Unmod H1 variant K K L K K A T G A S K K S],0.0034 ± 0.00046
8,IVQAASSSKERGG [Unmod H1 variant I V Q A A S S S K E R G G],0.0197 ± 0.0013
9,ASAAPEKPLAGKK [Unmod H1 variant A S A A P E K P L A G K K],0.0206 ± 0.0028
10,KTVKPKKVAKSPA [Unmod H1 variant K T V K P K K V A K S P A],0.00369 ± 0.00015

# Target: anti-H3K4me3 antibody ab8580
# Experiment: as above
# Conditions: peptide region: Unmod H1 variant; binder concentration: 1:2,000 dilution
# Outline: as §1
row,Binder,peptide microarray binding signal
1,LKKALAAAGYDVE [Unmod H1 variant L K K A L A A A G Y D V E],0.000982 ± 5.9e-05
2,KPKAAKARVTKPK [Unmod H1 variant K P K A A K A R V T K P K],0.00051 ± 1.5e-05
3,IKLGIKSLVSKGT [Unmod H1 variant I K L G I K S L V S K G T],0.00147 ± 3.9e-05
4,ERGGVSLAALKKA [Unmod H1 variant E R G G V S L A A L K K A],0.00283 ± 4.9e-05
5,GTGASGSFKLNKK [Unmod H1 variant G T G A S G S F K L N K K],0.000547 ± 1.9e-05
6,YDVEKNNSRIKLG [Unmod H1 variant Y D V E K N N S R I K L G],0.000944 ± 1.6e-05
7,KKLKKATGASKKS [Unmod H1 variant K K L K K A T G A S K K S],0.000396 ± 1.2e-05
8,IVQAASSSKERGG [Unmod H1 variant I V Q A A S S S K E R G G],0.00279 ± 6.5e-05
9,ASAAPEKPLAGKK [Unmod H1 variant A S A A P E K P L A G K K],0.00151 ± 4.1e-05
10,KTVKPKKVAKSPA [Unmod H1 variant K T V K P K K V A K S P A],0.0005286 ± 5.1e-06

# Same assay, conditions: peptide region: Unmod H1 variant; binder concentration: 1:10,000 dilution
row,Binder,peptide microarray binding signal
1,LKKALAAAGYDVE [Unmod H1 variant L K K A L A A A G Y D V E],0.001655 ± 1.6e-05
2,KPKAAKARVTKPK [Unmod H1 variant K P K A A K A R V T K P K],0.00097 ± 4e-05
3,IKLGIKSLVSKGT [Unmod H1 variant I K L G I K S L V S K G T],0.00262
4,ERGGVSLAALKKA [Unmod H1 variant E R G G V S L A A L K K A],0.00496 ± 0.00014
5,GTGASGSFKLNKK [Unmod H1 variant G T G A S G S F K L N K K],0.00114 ± 3e-05
6,YDVEKNNSRIKLG [Unmod H1 variant Y D V E K N N S R I K L G],0.00114 ± 3e-05
7,KKLKKATGASKKS [Unmod H1 variant K K L K K A T G A S K K S],0.000856 ± 8.9e-06
8,IVQAASSSKERGG [Unmod H1 variant I V Q A A S S S K E R G G],0.00708 ± 0.00071
9,ASAAPEKPLAGKK [Unmod H1 variant A S A A P E K P L A G K K],0.00262 ± 0.00011
10,KTVKPKKVAKSPA [Unmod H1 variant K T V K P K K V A K S P A],0.000799 ± 8.3e-06

# Target: anti-H3K9me3 antibody ab8898
# Experiment: as above
# Conditions: peptide region: Unmod H1 variant; binder concentration: 1:2,000 dilution
# Outline: as §1
row,Binder,peptide microarray binding signal
1,LKKALAAAGYDVE [Unmod H1 variant L K K A L A A A G Y D V E],0.000861 ± 5.4e-05
2,KPKAAKARVTKPK [Unmod H1 variant K P K A A K A R V T K P K],0.000166 ± 1.8e-06
3,IKLGIKSLVSKGT [Unmod H1 variant I K L G I K S L V S K G T],0.00109 ± 2.9e-05
4,ERGGVSLAALKKA [Unmod H1 variant E R G G V S L A A L K K A],0.00225 ± 8.6e-05
5,GTGASGSFKLNKK [Unmod H1 variant G T G A S G S F K L N K K],0.0003926 ± 3.9e-06
6,YDVEKNNSRIKLG [Unmod H1 variant Y D V E K N N S R I K L G],0.000453 ± 1.5e-05
7,KKLKKATGASKKS [Unmod H1 variant K K L K K A T G A S K K S],0.000257 ± 2.5e-05
8,IVQAASSSKERGG [Unmod H1 variant I V Q A A S S S K E R G G],0.00216 ± 0.00024
9,ASAAPEKPLAGKK [Unmod H1 variant A S A A P E K P L A G K K],0.000891 ± 5.9e-05
10,KTVKPKKVAKSPA [Unmod H1 variant K T V K P K K V A K S P A],0.000121 ± 2.7e-06

# Same assay, conditions: peptide region: Unmod H1 variant; binder concentration: 1:10,000 dilution
row,Binder,peptide microarray binding signal
1,LKKALAAAGYDVE [Unmod H1 variant L K K A L A A A G Y D V E],0.001211 ± 1.2e-05
2,KPKAAKARVTKPK [Unmod H1 variant K P K A A K A R V T K P K],0.000404 ± 4.4e-06
3,IKLGIKSLVSKGT [Unmod H1 variant I K L G I K S L V S K G T],0.001441 ± 1.4e-05
4,ERGGVSLAALKKA [Unmod H1 variant E R G G V S L A A L K K A],0.00283 ± 4.9e-05
5,GTGASGSFKLNKK [Unmod H1 variant G T G A S G S F K L N K K],0.00121 ± 3.2e-05
6,YDVEKNNSRIKLG [Unmod H1 variant Y D V E K N N S R I K L G],0.00075 ± 1.6e-05
7,KKLKKATGASKKS [Unmod H1 variant K K L K K A T G A S K K S],0.000461
8,IVQAASSSKERGG [Unmod H1 variant I V Q A A S S S K E R G G],0.00306 ± 0.00012
9,ASAAPEKPLAGKK [Unmod H1 variant A S A A P E K P L A G K K],0.00115 ± 2e-05
10,KTVKPKKVAKSPA [Unmod H1 variant K T V K P K K V A K S P A],0.000461
